This is a sample that favours compounds with a hit; in the whole collection about 10% have one here.
HEK cytotox = HEK 293 cell cytotoxicity | HEK 293 viability, ATP luminescence (CellTiter-Glo), 48-72 h | Potency, µM (top dose mostly 115 µM), for the others: top-dose activity change, negative = cytotoxicity, hits mostly inhibitors | 6.6% of 94,000 active; also: nearly all actives have a fitted effect of over 60% in size
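Viability of HEK 293 cells, plated at 250 cells/well, was judged by cellular ATP after compound treatment for 48 or 72 hr. Luminescence was imaged 10 min after CellTiter-Glo addition at room temperature.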
GPT2 inhibitor = inhibitors of human GPT2 alanine aminotransferase; Potency, µM (doses to about 57.7 µM), inactives show at the highest dose activity change, negative = inhibition, hits mostly inhibitors; AID 1671188; Recombinant GPT2, coupled pyruvate oxidase/HRP Amplex Red fluorescence; 0.25% of 100,000 active; also: nearly all actives have a fitted effect of over 60% in size
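Recombinant GPT2 (10ng/uL) with 250uM a-KG and 2mM L-alanine, 30 min at room temperature, in HEPES pH 7.5 buffer. Pyruvate detected by pyruvate oxidase/HRP/Amplex Red fluorescence after 30 min in the dark; AOA (50uM) as positive control.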
NIH3T3 tox = cytotoxic compounds in NIH 3T3 cells | NIH 3T3 viability, CellTiter-Glo ATP luminescence, 48-72 h | Potency, µM (doses to about 96.7 µM), for the others: at the top dose activity change, negative = cytotoxicity, actives largely listed as inhibitors | 4.3% of 94,000 active | AID 1345082; also: nearly all actives have a fitted effect of over 55% in size
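First NIH 3T3 cells are plated at 400 cells/well; next compound is pinned in; then plates incubate 48 or 72 hr at 37 °C; finally CellTiter-Glo is added and luminescence read after 10 min.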
Luciferase inh = blocks purified firefly luciferase enzyme activity. P08659. 2.5% of 76,000 active. Potency, µM (doses to about 115 µM), most hits filed as inhibitors. purified P. pyralis luciferase, luminescence, biochemical; also: nearly all actives have a fitted effect of over 65% in size
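FLuc 10nM, D-luciferin 10uM, ATP 10uM, Mg acetate 10mM, Tris acetate pH 7.5, Tween/BSA; cpd qHTS; enzyme added last; CCD luminescence.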
hNpr1 antagonist = human Npr1 receptor antagonism | HEK293 hNpr1 GloSensor cGMP, ANP-stimulated luminescence | Potency, µM (series often up to 46.3 µM), without a hit: top-dose activity change, negative = inhibition, hits mostly inhibitors | 1.6% of 76,000 active; calls by dose curve; also: nearly all actives have a fitted effect of over 60% in size
Target sequence (P16066 whole entry, looked up): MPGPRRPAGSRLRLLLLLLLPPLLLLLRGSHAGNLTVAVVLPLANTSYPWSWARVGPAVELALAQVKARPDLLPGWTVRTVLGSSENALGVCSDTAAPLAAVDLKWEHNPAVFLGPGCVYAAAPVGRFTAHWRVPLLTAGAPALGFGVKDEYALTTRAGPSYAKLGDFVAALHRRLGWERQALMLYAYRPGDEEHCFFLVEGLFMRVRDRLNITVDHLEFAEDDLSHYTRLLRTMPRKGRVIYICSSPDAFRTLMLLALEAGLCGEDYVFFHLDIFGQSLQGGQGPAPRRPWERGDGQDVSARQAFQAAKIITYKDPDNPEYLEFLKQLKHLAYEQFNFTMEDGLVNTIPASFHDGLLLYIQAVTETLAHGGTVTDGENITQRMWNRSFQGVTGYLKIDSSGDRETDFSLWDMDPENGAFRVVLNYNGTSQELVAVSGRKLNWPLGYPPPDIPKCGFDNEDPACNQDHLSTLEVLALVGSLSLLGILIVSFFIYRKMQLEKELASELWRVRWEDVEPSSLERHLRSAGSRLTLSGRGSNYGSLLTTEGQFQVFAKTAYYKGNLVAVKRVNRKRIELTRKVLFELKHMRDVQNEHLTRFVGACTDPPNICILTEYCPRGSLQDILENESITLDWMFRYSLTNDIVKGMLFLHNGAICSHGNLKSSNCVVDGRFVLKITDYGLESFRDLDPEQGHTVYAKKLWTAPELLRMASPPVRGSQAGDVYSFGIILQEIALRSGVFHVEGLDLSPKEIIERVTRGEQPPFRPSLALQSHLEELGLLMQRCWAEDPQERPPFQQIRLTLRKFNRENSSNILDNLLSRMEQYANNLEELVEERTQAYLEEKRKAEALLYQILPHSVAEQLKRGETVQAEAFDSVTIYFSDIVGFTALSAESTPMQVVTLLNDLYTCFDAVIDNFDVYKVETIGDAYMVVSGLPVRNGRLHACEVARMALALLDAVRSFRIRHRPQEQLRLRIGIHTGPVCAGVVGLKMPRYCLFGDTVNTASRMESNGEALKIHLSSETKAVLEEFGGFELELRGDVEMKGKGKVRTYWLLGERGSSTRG
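Compound pre-incubated 30 min at room temperature on GloSensor-loaded HEK293 cells stably carrying hNpr1 and the pGS-40F cGMP biosensor. Stimulation uses hNppA at 0.1 nM final; luminescence is taken at baseline and 20 min post-agonist.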
An asterisk follows results filed as active; i = inactive; ? = inconclusive; / = no result given; ! = not confirmed by another sample; [ ] = remark or other dose. Unless noted, calls follow the shape of the dose curve; as a rule, active = well fitted curve in the direction sought with a large enough effect; inconclusive = small, poorly fitted or top-dose-only effect, or another doubt; inactive = no such curve, though single readings can be large; an effect the other way counts as inactive or inconclusive. % is scaled to controls: 0 for no effect and ±100 for the full control effect; potency is read from the fitted curve at half-maximal effect.

SMILES	HEK cytotox	GPT2 inhibitor	NIH3T3 tox	Luciferase inh	hNpr1 antagonist
COc1ccc(Nc2ccnc(N3CCC(NC(=O)c4ccccc4Cl)CC3)n2)cc1	39.8µM*	i	?	/	/
O=C(CN1C(=O)NC2(CCOCC2)C1=O)Nc1ccc(F)cc1	-1.1%	i	3.5%	i	21.6%
Cn1cccc1C(=O)N[C@H]1CCN2C(=O)c3cc(Br)ccc3NC(=O)[C@@H]2C1	-8.0%[172 µM]	3.2%[88.5 µM]	0.7%[174 µM]	i	-9.4%[70.6 µM]
COc1cc(F)ccc1-c1cnc2n[nH]c(-c3ccc4c(c3)OCO4)c2n1	?	-5.8%[88.5 µM]	25.1µM*	i	-26.3%[70.6 µM]
CCC(C)NC(=O)C(NC(=O)c1cccs1)C1CCN(C(=O)c2cccs2)CC1 (configuration not stated)	-21.6%	3.2%	-17.8%	i	-8.2%
Cc1ccc(-c2noc([C@@H]3C[C@@H](O)CN3Cc3ncc[nH]3)n2)cc1F	?	-12.4%[88.5 µM]	?	25.1µM*	-10.5%[70.6 µM]
CCCNC(=O)C1CCc2sc(C(=O)N(C)C)cc2C1 (configuration not stated)	0.2%	-2.0%	-2.9%	i	-2.6%
COc1ccc(Nc2cnc3ccc(-c4ccccc4)nn23)cn1	44.7µM*	?	39.8µM*	?	-2.9%[70.6 µM]
COC[C@@H]1CN(C(=O)c2ccccc2OC)C[C@H]1c1ccncc1	4.6%	i	-5.8%	i	-2.6%
O=C(CCCc1ccccc1)N1CCCC(Cc2nc(C3CCOCC3)no2)C1 (configuration not stated)	?	-0.2%	?	i	-0.3%
CN(Cc1ccccc1)C(=O)C[C@@H]1CCNC[C@@H]1Cc1cc(-c2ccccc2)on1	25.1µM*	4.3%[88.5 µM]	10µM*	i	-30.5%[70.6 µM]
Cn1ncc2c(C(=O)NC3CCCCCC3)cc(C(C)(C)C)nc21	35.5µM*	i	?	/	/
CCOC(=O)C1=CN(Cc2ccccc2)S(=O)(=O)N=C1C	-24.3%	-5.6%	?	i	-13.0%
Cc1noc(C2CC3(CCN(C(=O)c4n[nH]c5ccccc45)CC3)CN2C)n1 (configuration not stated)	i	i	0.0%	i	-3.3%
CCOc1ccccc1C(=O)N1CCCC2(C1)NC(=O)N(Cc1ccc(Cl)cc1)C2=O (configuration not stated)	79.4µM*	4.2%	?	i	-22.7%
CCOc1ccccc1NC(=O)c1c(OC)cc(=O)n2c1CCCC2	-2.9%	i	2.7%	i	0.2%
Cc1ncccc1C(=O)N1CC(Oc2ccccc2-c2nc(-c3ccccc3)no2)C1	?	i	?	39.8µM*	-4.3%
COc1ccc(OCC2(C)COc3ccc(C(=O)NCCN4CCOCC4)cc3N2)cc1 (configuration not stated)	?	0.5%[88.5 µM]	-10.1%[138 µM]	i	-4.5%[70.6 µM]
CCc1nc2c(c(-c3ccc(O)cc3)n1)CN(Cc1ccc(C(F)(F)F)cc1)CC2	?	-8.9%	?	i	4.7%
O=C(c1ccccc1Cl)N1CCC2(CC1)CC(=O)N(c1ccccc1)c1ccccc1O2	79.4µM*	-4.7%	?	i	-5.7%
O=C(C1CCCN([S+](=O)([O-])c2cccc(C(F)(F)F)c2)C1)N1CCCC(c2nc3ccncc3[nH]2)C1 (configuration not stated)	44.7µM*	-5.1%	?	/	/
O=C(c1ccoc1)N1CCCC(CN2CCOCC2)CC1 (configuration not stated)	3.3%	-10.0%	3.5%	i	5.4%
NC1CCCCN(C(=O)CCN2CCc3ccccc32)C1 (configuration not stated)	?	?	-28.4%	i	5.8%
Cc1nn(-c2ccccc2)c2c1C(C(C)C)N(C1CN(C(=O)Cc3cccc(Cl)c3)C1)C2=O (configuration not stated)	25.1µM*	/	25.1µM*	/	/
COc1cccc(-c2c(C(=O)N3CCOCC3)nc3sccn23)c1	-27.3%[172 µM]	i	-18.4%[138 µM]	/	/
SMILES	HEK cytotox	GPT2 inhibitor	NIH3T3 tox	Luciferase inh	hNpr1 antagonist
O=C(NCCN1CCOCC1)C1CN(c2ccnc3ccnn23)C1	2.8%[172 µM]	i	-5.1%[138 µM]	/	/
O=C1NC(C(=O)N2CCOCC2)Cn2cccc21 (configuration not stated)	-2.1%	2.0%	-2.9%	i	-3.6%
Cc1nn(-c2ccc(F)cc2)c(Oc2ccccc2F)c1CCC(=O)NCC1CC1	50.1µM*	-29.8%	?	i	-23.1%
Cc1ncc2n1C(=O)N(C1CCN(Cc3ccccc3)CC1)C2	100µM*!	i	?	i	7.2%[70.6 µM]
CSc1ccc(-c2cccc(C(=O)NCC(=O)NCc3cccc(F)c3)c2)cc1	?	i	?	/	/
FC(F)(F)c1ccc2nc([C@H]3CCN(C4CCOCC4)C3)[nH]c2c1	?	0.2%[88.5 µM]	-16.4%[174 µM]	i	-2.2%[70.6 µM]
COc1cccc(CC(=O)N2CCC(Cc3nc(-c4ccncc4)n[nH]3)C2)c1 (configuration not stated)	12.6µM*	i	?	i	-14.6%
CC(C)(C)C(=O)NC1CCCc2c1[nH]c1ccc(F)cc21 (configuration not stated)	44.7µM*	-31.4%	?	i	-6.9%
COc1ccccc1-c1ccc2ncc(Nc3cccc(N[S+](C)(=O)[O-])c3)n2n1	63.1µM*	-4.4%[88.5 µM]	?	i	-19.6%[70.6 µM]
Cc1ccccc1OCc1nc(C2CN(C(=O)Cc3cccc(F)c3)C2)no1	44.7µM*	i	39.8µM*	i	-18.9%
Cc1noc(C)c1-c1cc2cc(C(C)C)oc2c(NCCN(C)C)n1	70.8µM*	-6.5%[88.5 µM]	44.7µM*	i	6.7%[70.6 µM]
O=C(c1cc2cc(F)ccc2[nH]1)N1CCCC(CO)(Cc2cccc(Cl)c2)C1 (configuration not stated)	79.4µM*	?	?	?	-19.4%
O=c1c(O)c(-c2ccc(O)cc2)oc2cc(O)cc(O)c12	/	24.3µM*	/	/	/
CC(C)c1ccc(OCC(=O)c2ccc3c(c2)N(CCCC(=O)N2CCOCC2)C(=O)CO3)cc1	31.6µM*	i	31.6µM*	?	-17.5%
Cn1ccc2c(C(=O)NCC3CCOCC3)nc(-c3cccc(N4CCOCC4)c3)cc21	?	i	?	i	0.1%[70.6 µM]
C=CCOC(=O)C1=C(C)N=C2SC=C(CC(=O)N3CCCC3)N2C1c1cccc(OC)c1OC (configuration not stated)	-9.2%	0.6%	-2.5%	i	-24.2%
COc1ccc(OC2CCN(C(C)=O)CC2)c(C(=O)N2C[C@@H]3CCC[C@H]2C3)c1	10.9%	i	1.6%	i	3.9%
O=C(NCc1ccccc1)C1=NO[C@@H]2CN(Cc3ccc(O)c(Cl)c3)C[C@H]12	70.8µM*	i	?	i	-12.7%[70.6 µM]
O=C(Nc1ccccc1)N1CCC(CCc2nc(C3CCOCC3)no2)CC1	39.8µM*	0.0%	?	/	/
Cc1cccc(OCC(=O)NCCn2ccn3nc(-c4ccc(C)cc4C)cc3c2=O)c1	?	-0.6%	?	?	-23.1%
